Data on twelve compounds can be found in PubChem BioAssay (NCI).

“And” between values parts separate entries of the source, which are not always exact repeats. Equal values may be shown once. Compounds without any hit were thinned out: in the full panel of roughly 83,000, 20% have a hit.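 Note: values are percent growth. 100 is the growth of untreated cells, values between 100 and 0 indicate rising inhibition; between -100 and 0 indicates cell death.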 Unmarked numbers belong to inactive results. The source made the active and inactive calls. Rule for the calls: active = growth percent below 10; inactive = the rest.

The subject of the test is MDA-MB-468 breast. Kind of test: NCI-60 one-dose screen, 48 h (100 = growth as untreated, 0 = no growth, -100 = all killed). The following applies: 10 µM unless noted.
Consider `CCCCOc1nc2ccc(Cl)cc2cc1/C=C/C(=O)/C=C1/CC(c2cc3cc(Cl)ccc3nc2OCCCC)Nc2ccccc2N1` (configuration not stated), for which the growth was 103%. Regarding `Cc1ccc(C)c2c1C(O)(C#Cc1ccccc1)c1ccccc1C2(O)C#Cc1ccccc1` (configuration not stated), the growth was 58.1%. In the case of `O=C1OC(C(O)C(O)CO)C(O)=C1O` (configuration not stated), the growth is 88.7% and 117%. With `Cc1cc(N2CCC(N3CCCC3)CC2)nc(/N=C(\N)Nc2ccc(Cl)c(Cl)c2)n1`, the growth is -81.4% (active).

As for `CCOC(=O)C#Cc1c(C(=O)OCC)nnn1Cc1ccc([N+](=O)[O-])cc1`, the growth was -19.6% (active). As to `Cc1ccc(-c2cc(-c3cccc(Nc4ccnc5cc(Cl)ccc45)c3)nc3nc(N)[nH]c(=O)c23)cc1`, the growth is 28%. On to `O=C(Nc1ccc(F)cc1)c1cc(-c2ccc(F)cc2F)ccc1O`, for which the growth was -7.21% (active). Turning to `Cc1ccc(-c2c(Br)c(OC(=O)CO[C@@H]3C[C@H](C)CC[C@H]3C(C)C)c(-c3ccc(C)cc3C)c(Br)c2OC(=O)CO[C@H]2C[C@@H](C)CC[C@@H]2C(C)C)c(C)c1`, the growth is 34.5%. Consider `Cc1cc(N=Nc2ccc(-c3ccc(N=Nc4ccc(O)c(C(=O)O)c4)cc3)cc2)c(N)c(N=Nc2ccc(C(=O)O)cc2)c1N`, for which the growth is 92.6%. To `CCN(CC)CCOc1ccc(/C(=C(/C)c2ccccc2)c2ccc(OC(C)=O)cc2)cc1` belongs 87.9%; to `COc1ccc(OC)c(CCn2cncc2-c2c[nH]c3ccc(Cl)cc23)c1`, -14.9% (active). Consider `CCCCCCN1C=C/C(=C\C(=O)n2ccc3ccccc32)c2ccccc21`, for which the growth was -12% (active).
